# Screen size: about 310,000 compounds; about 18,000 (5.8%) were called active. Not shown: some 22% with an inconclusive outcome. The entries come from a sample that favours actives as a whole. Unmarked numbers belong to inactive results. Calls come from the whole dose curve; as a rule, active = well fitted inhibition curve with a large enough effect; inconclusive = small, poorly fitted or top-dose-only effect, or another doubt; inactive = no such curve, though single readings can be large or run the other way.
# Assay: Primary qHTS for delayed death inhibitors of the malarial parasite plastid, 48 hour incubation
# Conditions: P. falciparum luciferase growth in erythrocytes; series mostly up to 28.7 µM; activity change, negative = inhibition: at the top concentration
# Summary of the method: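 First compound was added to culture medium, then infected red cells at 0.1% parasitemia and 2% hematocrit (final). After incubation at 37 C under 5% CO2, luciferase detection reagent was dispensed and light output recorded.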
# % is set by controls: 0 for no effect and ±100 for the full control effect; potency is the fitted concentration of half-maximal effect.
SMILES,"activity change, negative = inhibition",Potency
CC(=O)Oc1cccc(C(=O)Nc2ccccc2NC(=O)c2cccc(OC(C)=O)c2)c1,-11.6%,–
CCCC(=O)N1CCN(c2nnc(-c3ccc(C)cc3)c3ccccc23)CC1,–,4.15 µM (active)
Cc1cc(=O)oc2c3c(cc(OCC(=O)NCCC(=O)N[C@@H](C)C(=O)O)c12)OC(C)(C)CC3,3.13%,–
Cc1ccc(CNC(=O)CCS(=O)(=O)c2ccc3c(c2)CC(C)N3C(=O)C2CC2)o1 (configuration not stated),–,10.4 µM (active)
O=C(CCn1nnnc1CN1CCOCC1)N1CCC(c2ccccc2Cl)C1 (configuration not stated),51.7%,–
O=C(CCCCO)c1ccc(O)c(Cl)c1,-10.3%,–
CC(=O)NC(CC(=O)Nc1cccc(S(=O)(=O)N2CCCC2)c1)c1ccccc1 (configuration not stated),-5.84%,–
Cc1ccccc1Nc1c(-c2ccccc2)nc2ncccn12,-20.4%,–
COc1cccc(C(=O)Nc2ccc(N3CCN(C(=O)c4ccco4)CC3)cc2)c1,-26.8%,–
O=C(CN1C(=O)NC2(CCOc3ccccc32)C1=O)NCc1ccc(F)cc1 (configuration not stated),1.93%,–
COc1cc(-c2c(-c3ccc4c(c3)OCO4)noc2C)ccc1F,-12.7%,–
O=C(N/N=C/c1cccnc1)c1cc2ccccc2cc1O,–,2.94 µM (active)
COc1ccc2cc(C3=CC(=O)C[C@H](c4ccc5c(c4)OCO5)C3)ccc2c1,0%,–
COc1ccc(NC(=O)CCCC2CCCCC2)c(OC)c1,107%,–
O=c1cc(CO)oc(CN2CCC(Cc3ccccc3)CC2)c1O,4.38%,–
CC(C)Oc1ccc(Oc2ccc(C(F)(F)F)cn2)cc1,10.1%,–
Cc1cccc(N=C2SC(C)CN2C(=O)CN2C(=O)NC3(CCCC3)C2=O)c1 (configuration not stated),-26.9%,–
COc1ccc(N(Cc2cc3cc(OC)ccc3[nH]c2=O)S(C)(=O)=O)cc1,18.3%,–
O=c1c([N+](=O)[O-])cccn1Cc1ccc(F)cc1Cl,–,0.37 µM (active)
COCCOC(=O)C1=C(C)N=c2s/c(=C\c3cccs3)c(=O)n2C1c1cccs1 (configuration not stated),–,4.15 µM (active)
COc1cc(OC)nc(N/N=C(\c2ccccc2)c2ccncc2)n1,–,14.7 µM (active)
C/C(=N\NC(=O)C1(C)CC1(Br)Br)c1ccc(C)cc1C (configuration not stated),9.57%,–
N#Cc1ccc(Cn2cc(C(=O)c3ccco3)c3ccccc32)cc1,-11.3%,–
CNC(=O)c1sc(NCc2ccccc2OC)nc1C,12.4%,–
COc1ccc(CCNCC(O)Cn2ccc3ccccc32)cc1OC (configuration not stated),–,10.4 µM (active)

SMILES,"activity change, negative = inhibition",Potency
O=C(c1cc(-c2cccs2)on1)N1CCCCC1,185%,–
CCC(=O)N(CCc1ccccc1)Cc1cc2cc(C)ccc2[nH]c1=O,83.4%,–
Cc1ccc(S(=O)(=O)N(Cc2cc3ccccc3[nH]c2=O)CC2CCCO2)cc1 (configuration not stated),4.58%,–
CCOc1ccc2[nH]c(=O)c(CN(CCCO)C(C)=O)cc2c1,14.9%,–
Cc1c(OC(C)C(=O)NCC2CCC(C(=O)O)CC2)ccc2c1oc(=O)c1ccccc12 (configuration not stated),-28%,–
COc1ccc(NC(=O)C2CCC(CNS(=O)(=O)c3csc(C(N)=O)c3)CC2)cc1OC (configuration not stated),-9.3%,–
O/N=C(\C[n+]1ccccc1)c1ccc(Br)cc1,-29.6% [at 0.00184 µM],–
COc1ccc(S(=O)(=O)N2CCC(C(=O)NCCC(=O)NCc3cccc(OC)c3)CC2)cc1,-3.83%,–
CCN(CC)C(=O)C(=O)Nc1cccc(Br)c1,70.9%,–
CC(=O)C1=C(C)NC(=O)NC1c1ccc2c(c1)OCO2 (configuration not stated),-0.218%,–
CS(=O)(=O)Nc1ccccc1C(=O)OCC(=O)NC1CC1,-14.3%,–
Cc1ccc(C(=O)NCC(=O)OCc2nnc(-c3ccccc3)o2)cc1,38.7%,–
COCCN(C(=O)CC1CCCCC1)c1c(N)n(CC(C)C)c(=O)[nH]c1=O,-16.3%,–
CCOC(=O)c1nnn(-c2nonc2OC)c1-c1ccccc1,12.2%,–
CC(=O)c1ccc(Cc2ncc(C(F)(F)F)cc2Cl)s1,–,13.1 µM (active)
CC1(C)NC(=O)N(CC(=O)Nc2cc(C(F)(F)F)cc(C(F)(F)F)c2)C1=O,46.2%,–
Cc1c(NC(=O)Nc2cccc([N+](=O)[O-])c2)c(=O)n(-c2ccccc2)n1C,14.8%,–
Brc1ccccc1CN1CCC(Cc2ccccc2)CC1,-1.06%,–
Cc1cc(=O)oc2cc(NC(=O)C(C)Oc3ccccc3)ccc12 (configuration not stated),4.87%,–
CCN(CC)Cc1c(C(=O)OC)nnn1-c1nonc1N,-3.97%,–
O=C(c1cccnc1)N1CCN(S(=O)(=O)c2cccs2)CC1,-0.715%,–
COc1ccc(-c2nc(SCC(=O)N3CCCC3)n[nH]2)cc1,5.23%,–
O=C(CCc1ccccc1)Nc1cccc(-c2nnc(-c3ccco3)o2)c1,–,10.4 µM (active)
CCn1ccnc1CN(C)C(=O)c1cc(COc2ccc(Cl)cc2OC)on1,8.14%,–
CCN(CC(=O)Nc1cccc(S(N)(=O)=O)c1)Cc1nc2ccccc2c(=O)[nH]1,97.7%,–

SMILES,"activity change, negative = inhibition",Potency
COc1ccc2c(c1OC)C(=O)N(c1ccc(O)cc1)C2,1.26%,–
N#Cc1ccc(C2=CC(=O)C[C@H](c3ccc(Cl)cc3)C2)cc1,0%,–
CNCC[C@H](Oc1ccc(C(F)(F)F)cc1)c1ccccc1,–,10.4 µM (active)
COc1ccc2[nH]c(=O)c(CN(CC3CCCO3)C(=O)Nc3ccccc3)cc2c1 (configuration not stated),37%,–
CCOC(=O)CN1C(=O)N[C@@H](c2ccc(Br)cc2)C(C(C)=O)=C1C,-29.1%,–
COc1cc(C)cc(CN2CCC(Cc3ccccc3)CC2)c1O,–,0.928 µM (active)
CN(CC#CCC(c1ccccc1)c1ccccc1)C(C)(C)C,–,9.28 µM (active)
NC(N)=N/N=C/c1ccc(Cl)c([N+](=O)[O-])c1,–,1.47 µM (active)
O=C(Nc1ccc(-c2cscn2)cc1)C1CCCN(Cc2ccc(CO)o2)C1 (configuration not stated),8.86%,–
Cc1cccc(NC(=O)C2CCCN(C(=O)NCc3ccccc3)C2)c1C (configuration not stated),7.96%,–
NC(=O)c1ccc(CN2CCC(Cc3ccccc3)CC2)cc1,5.35%,–
O=C(NC1CCc2ccccc21)C12CN(Cc3ccccc3)CC1C(c1cccc([N+](=O)[O-])c1)=NO2 (configuration not stated),–,3.7 µM (active)
Cc1cccc(NS(=O)(=O)c2ccc(C(=O)NCC(C)(C)N3CCOCC3)cc2)c1C,-8.66%,–
CCC(c1nnnn1Cc1ccco1)N(CCc1ccccc1)Cc1cc2ccc(OC)cc2[nH]c1=O (configuration not stated),–,5.86 µM (active)
COc1ccc(COC(=O)NC(C(=O)O)c2ccccc2)cc1 (configuration not stated),-25.7%,–
[2H]C(CCOS(N)(=O)=O)c1ccccc1 (configuration not stated),33.3%,–
COc1ccccc1NC(=S)NC(=O)C(C)C,–,inactive
CCCc1nnc(NC(=O)CCC(=O)NC2CC2)s1,-5.08%,–
Cc1cc(S(=O)(=O)NCC(C)C)ccc1OCC(=O)NC1CC1,0.0371%,–
Cc1cccc(NC(=O)Cn2cc(C(=O)c3ccco3)c3ccccc32)c1,4.36%,–
COc1ccc([C@H]2CC(=O)C=C(c3ccc(C)cc3)C2)cc1,13.6%,–
O=C(C1CCC1)N1CCN(c2ccccc2)CC1,-2.07%,–
COc1ccc(/C=C(\C#N)C(=O)OCC(=O)N(C)C2CCS(=O)(=O)C2)cc1 (configuration not stated),2.01%,–
CCC(=O)N1c2ccc(S(=O)(=O)NCc3ccco3)cc2CC1C (configuration not stated),44.5%,–
CC(C)=CCc1c(O)c(CC=C(C)C)c2occ(-c3ccc(O)cc3)c(=O)c2c1O,–,2.94 µM (active)

SMILES,"activity change, negative = inhibition",Potency
C[C@H](NC(=O)[C@@H]1Cc2ccccc2CN1C(=O)OC(C)(C)C)C(=O)NC1CCCC1,-22.4%,–
CCOC(=O)C1CCN(Cc2c(C(=O)N3CCOCC3)nc3c(C)cccn23)CC1,0.0838%,–
Cc1cccc(C)c1Nc1c(-c2ccccc2O)nc2ncccn12,–,2.94 µM (active)
Cc1ccc(/C=N/NC(=O)CNC(=O)COc2ccccc2)o1,4.28%,–
O=[N+]([O-])c1ccc(S(=O)(=O)Nc2cccc(-c3ccc(N4CCCC4)nn3)c2)cc1,17.3%,–
CC(=O)c1ccc(NC(=O)c2cc(-c3cccs3)on2)cc1,65.8%,–
CC(=O)c1cccc(NC(=S)N2CCCC2)c1,11.9%,–
Cc1ccc(OCc2nc3ccccc3n2C)cc1,130%,–
CC(=O)Oc1cccc(N2C(=O)CC(Nc3ccc(N4CCOCC4)cc3)C2=O)c1 (configuration not stated),16%,–
COCCN(CCOC)c1nc(N)c2c(N)nc3c(c2c1C#N)CC(=O)N3Cc1ccc(Cl)cc1,–,1.65 µM (active)
CCOC(=O)c1nnn(-c2nonc2-n2cccc2)c1CN1CCOCC1,–,7.38 µM (active)
Cc1ccc(F)cc1S(=O)(=O)Nc1cccc(C(=O)N2CCCC(C(N)=O)C2)c1 (configuration not stated),-20.4%,–
CC[C@]1(O)CC2CN(CCc3c([nH]c4ccccc34)[C@@](C(=O)OC)(c3cc4c(cc3OC)N(C=O)[C@H]3[C@@](O)(C(=O)OC)[C@H](OC(C)=O)[C@]5(CC)C=CCN6CC[C@]43[C@@H]65)C2)C1 (some centres not stated),–,0.147 µM (active)
O=C(c1cccs1)N(Cc1cc2ccccc2[nH]c1=O)CC1CCCO1 (configuration not stated),-2.84%,–
Cc1sc2ncnc(N3CCC(C(=O)NNC(=O)c4ccc(F)cc4)CC3)c2c1C,–,11.7 µM (active)
O=C(NCCc1ccc(Cl)cc1)c1cccc(N2CCCC2=O)c1,58.9%,–
CN(C)[C@@H]1C(=O)C(C(N)=O)=C(O)[C@@]2(O)C(=O)C3=C(O)c4c(O)ccc(Cl)c4[C@@H](O)[C@H]3C[C@@H]12,–,2.08 µM (active)
COc1cccc(CNc2ncc(-c3ccccc3)n2C)c1,31.6%,–
COc1ccc2[nH]c3c(=O)n(Cc4ccco4)cnc3c2c1,34.4%,–
Cc1ccc(OCC(=O)Nc2ccc3oc(=O)ccc3c2)cc1C,16.6%,–
Cc1ccnc(NS(=O)(=O)c2ccc(NC(=O)c3oc4ccc(F)cc4c3C)cc2)n1,5.71%,–
N#CC1(NC(=O)COC(=O)CSc2ccc(F)cc2)CCCCC1,1.97%,–

# Source: PubChem BioAssay AID504832 (National Center for Advancing Translational Sciences (NCATS), 2011)
